Screening results: PubChem, The Scripps Research Institute Molecular Screening Center
In the library only some 3.4% were active in any assay of this set; here they are far more common.
MITF inh: human MITF inhibition, primary screen; 0.91% of 650,000 active; inhibition, % at 2.6 µM; AlphaScreen MITF homodimerization, bead proximity signal; AID 1259374; in the data active means inhibition above about 50%;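 further: 0% = vehicle wells with protein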
FBW7 act: activators of human E3 ligase FBW7; AID 1259310; Q969H0; 0.13% of 650,000 active; normalized activity (activation), % at 26.1 µM; AlphaScreen FBW7–phospho-cyclin E peptide binding, activator screen; in the data active means normalized activity above about 1.9%;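 further: purified mutant Fbw7 with reduced substrate affinity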
Target sequence (Q969H0 whole entry, looked up): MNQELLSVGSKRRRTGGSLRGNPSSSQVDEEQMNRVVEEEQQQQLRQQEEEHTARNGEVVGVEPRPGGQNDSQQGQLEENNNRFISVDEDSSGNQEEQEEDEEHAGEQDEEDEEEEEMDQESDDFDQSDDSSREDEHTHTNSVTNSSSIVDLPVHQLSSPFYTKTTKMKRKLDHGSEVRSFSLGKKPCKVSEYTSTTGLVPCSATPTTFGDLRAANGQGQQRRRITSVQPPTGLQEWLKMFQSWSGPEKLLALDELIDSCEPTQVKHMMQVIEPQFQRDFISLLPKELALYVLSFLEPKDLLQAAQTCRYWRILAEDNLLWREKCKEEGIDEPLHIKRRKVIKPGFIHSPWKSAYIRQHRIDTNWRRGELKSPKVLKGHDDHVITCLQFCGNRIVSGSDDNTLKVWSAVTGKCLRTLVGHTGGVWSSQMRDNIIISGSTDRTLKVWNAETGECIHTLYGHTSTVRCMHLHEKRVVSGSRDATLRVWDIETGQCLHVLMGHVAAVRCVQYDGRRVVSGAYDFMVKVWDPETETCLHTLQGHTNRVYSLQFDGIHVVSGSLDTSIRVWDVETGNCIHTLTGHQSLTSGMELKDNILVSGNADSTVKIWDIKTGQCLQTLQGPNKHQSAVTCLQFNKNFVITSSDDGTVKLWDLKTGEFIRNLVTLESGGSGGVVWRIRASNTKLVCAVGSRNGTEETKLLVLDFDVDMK
GPR151 activ: activators of human GPR151. Q8TDV0. PathHunter beta-arrestin GPR151 cells, luminescence. activation, % at 11.2 µM. 1% of 650,000 active. AID 1508602; in the data active means activation above about 4.9%;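 further: 0% = median of compound wells and 100% = cells with positive control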
TEAD-YAP inh: TEAD-YAP interaction inhibition; inhibition, % at 9.12 µM; HEK-TIYL cells, TEAD-Gal4/YAP UAS-luciferase luminescence; 1.4% of 640,000 active; AID 1259422; in the data active means inhibition above about 32%;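 further: 0% = median of test compound wells and 100% = reference inhibitor wells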
* = called active by the depositor.

SMILES	MITF inh	FBW7 act	GPR151 activ	TEAD-YAP inh
CC1=C(C(=O)OCc2ccc3c(c2)OCO3)C(c2ccccc2OC(C)C)NC(=O)N1 (configuration not stated)	12	1	0	-9
CCOc1ccc(NC(=O)c2ccc(F)c(S(=O)(=O)N3CCCc4ccccc43)c2)cc1	15	1	0	43*
Clc1cncc(Cl)c1N1CCN(c2ccc(Br)cn2)CC1	-3	0	2	5
CC(=O)c1cccc(-c2ccc(C(=O)NCc3nc4ccccc4[nH]3)s2)c1	13	0	1	-14
Cc1ccc(C(=O)N2CCCC(CCC(=O)N3CCN(c4ccccn4)CC3)C2)cc1C (configuration not stated)	4	3.6*	-1	3
c1ccc(C2=NNC(c3ccccc3)=NN2)cc1	5	0	-6	42*
O=C(Nc1ccc2c(c1)OCO2)c1cccc(Nc2ccc3ncccc3c2)c1	10	0	-1	-34
CC(=O)N(/N=C1\Sc2ccccc2C1=O)c1ccccc1[N+](=O)[O-]	25	0	-1	59*
OCCC1CN(Cc2c[nH]c3ccccc23)CCN1C1CCCC1 (configuration not stated)	11	0	-2	-1
COc1cc2c(cc1OC)C(C(=O)O)C(c1sccc1C)N(C)C2=O (configuration not stated)	-3	0	0	5
CC(=O)OC1c2cc(C)ccc2NC(c2ccccc2)C1(C)C (configuration not stated)	-1	0	0	63*
COc1ccc(CC(=O)Nc2cccc(-c3ccc(N4CCOCC4)nn3)c2)cc1OC	-4	0	-7	34*
CCC(C)Nc1ncnc2ccccc12 (configuration not stated)	-3	0	0	39*
Cc1cc(C)c(S(=O)(=O)N2CCN(Cc3ccccc3)CC2)cc1C	-5	0	-1	4
COc1cc(Nc2nc(Nc3ccc(NC(C)=O)cc3)c3ncn(-c4ccccc4)c3n2)cc(OC)c1OC	-9	0	-2	39*
COc1ccccc1N(CC(=O)NC(C(C)C)C(C)C)S(C)(=O)=O	-8	0	0	-3
Cc1cc(NC(=O)CSc2nnc(-c3ccco3)c(-c3ccco3)n2)no1	25	0	0	32*
c1ccc2c(c1)nc1n(CCN3CCCCC3)cnn21	19	2.1*	-1	-6
O=C1CN(C(=O)c2cc([N+](=O)[O-])ccc2Cl)c2ccccc2N1	-1	0	0	59*
COc1cc(C)c(/C=C2/C(=O)NC(=O)N(Cc3ccco3)C2=O)cc1C(C)C	69*	0	0	-5
COc1ccccc1CN1CCC(N2CCN(C)CC2)CC1	46	0	0	10
COc1ccc2c(c1OC)C(=O)OC2Nc1cccc(NC(C)=O)c1 (configuration not stated)	9	1	0	-2
CC(=O)c1oc2ccc3c(C)cc(=O)oc3c2c1-c1ccccc1	1	0	1	-3
CCOC(=O)C1=C(C)N=c2s/c(=C/c3cc(C)n(-c4ccc(C)cc4)c3C)c(=O)n2C1c1ccc(C(C)C)cc1 (configuration not stated)	4	1	-1	10
O=S1(=O)CCN2C(=N1)Sc1cc(F)ccc12	3	0	0	18
SMILES	MITF inh	FBW7 act	GPR151 activ	TEAD-YAP inh
O=C(CCNC(=O)c1ccccc1Cl)NCCCN1CCOCC1	-4	0	1	3
CCC(C)(C)NC(=O)C(OC(=O)c1ccco1)c1ccc(OC)cc1 (configuration not stated)	12	0	1	-5
CCCS(=O)(=O)N1CCN(Cc2ccc(OC)c(Br)c2)CC1	11	0	1	6
CC(=O)c1cccc(CN2CCC(C(=O)Nc3ccc(-n4nc(C)cc4C)cc3)CC2)c1	7	0	-2	-8
COCCCNC(=O)/C(C#N)=C/c1cc(C)n(-c2sc3c(c2C#N)CCCC3)c1C	-7	0	0	59*
COC(=O)c1sc2nc(C)nc(SCC(=O)NC(C)c3ccccc3)c2c1C (configuration not stated)	-3	0	-1	5
CCOC(=O)Cn1cc(/C=C2/C(=O)N(c3cccc(C(=O)O)c3)N=C2C)c2ccccc21	51*	0	1	-3
Cc1ccc(-c2cnc(NC3CC3)nc2)cc1	11	1	-6	54*
CCC(CO)Nc1ccc2ncc(-c3cccc(NS(C)(=O)=O)c3)n2n1 (configuration not stated)	-9	0	1	37*
OCCNc1nccn2c(-c3ccccc3CO)cnc12	3	2.1*	0	-4
CC(C)n1cnc2c(Nc3ccccc3)nc(-c3cccc(N)c3)nc21	6	0	-1	13
O=C(O)c1cc(-c2cccnc2)nc2ccc(Br)cc12	7	1	-1	2
CC(=O)N1CCN(Cc2ccccc2[N+](=O)[O-])CC1	-14	0	0	1
COC(=O)Nc1cc([N+](=O)[O-])cc([N+](=O)[O-])c1Br	-4	0	4	99*
CC(C)(C)c1ccc(C2CC(=O)C=C(O)C2)cc1 (configuration not stated)	18	1	1	54*
CCCNc1nc(OC)nc(-c2ccc(C(=O)N3CCN(C)CC3)cc2)n1	-2	0	-2	-9
CCN(CC)c1ccc(/C=C/C23NC(=O)CCN2c2ccc(C)cc2C3(C)C)cc1 (configuration not stated)	40	-1	2	52*
COc1ccc(-c2nc3cc(C(C)C)ccc3o2)cc1N	10	0	-1	66*
O=C(CSc1nc2ccc([N+](=O)[O-])cc2[nH]1)Nc1ccc(F)cc1	14	0	1	7
c1cncc(Nc2nc(Nc3ccc(N4CCOCC4)cc3)c3[nH]cnc3n2)c1	3	0	1	37*
COc1cccc2cc(-c3csc(NC(=O)Cc4ccccc4)n3)oc12	-7	0	1	3
O=C1C(=O)c2cc([N+](=O)[O-])ccc2-c2ccc([N+](=O)[O-])cc21	15	-1	1	53*
C=CCNCCOc1cc(C(C)C)ccc1C	3	0	-1	-6
CC(C)COc1ccc(C(=O)NC(C)C2COc3ccccc3O2)cc1 (configuration not stated)	-15	0	0	3
NC(=O)c1ccc(-c2nc(NCc3cccnc3)c3ncn(-c4ccccc4)c3n2)cc1	2	0	0	55*
SMILES	MITF inh	FBW7 act	GPR151 activ	TEAD-YAP inh
Oc1cccc(-c2nc3cnccn3c2Nc2ccc(Cl)cc2)c1	-5	0	0	0
NC(=O)c1ccsc1NC(=O)CSc1nnc(-c2ccccc2)n1-c1ccccc1	2	0	0	45*
CCc1nnc(NC(=O)/C=C/c2ccco2)s1	0	0	1	-34
CNC(=O)/C(C#N)=C/c1ccc(-c2ccc(Cl)c(Cl)c2)o1	9	1.9*	0	-5
Cc1cccc(Nc2c([N+](=O)[O-])ccc3nonc23)c1	-8	0	-1	3
O=c1[nH]c(=S)n(Cc2ccco2)c(O)c1/C=C1\C=CC=N1	101*	-1	1	-3
CCOc1ccc(NC(=O)c2cc(S(=O)(=O)NCc3ccccc3Cl)ccc2F)cc1	-19	0	-1	45*
